GoLoco inh red: inhibitors of human Gai1-RGS12 GoLoco interaction (red fluorophore) | AID 880 | P63096 | Potency, µM (top dose mostly 61.6 µM), for inactives: at the top dose activity, negative = inhibition, most hits filed as inhibitors | Gai1:RGS12 GoLoco peptide FP, rhodamine, 10 min | 230,000 tested, 0.44% active; active = well fitted inhibition curve with a large enough effect, not every such curve was filed as active; inactive = no such curve, though single readings can be large or run the other way; also: potency is read from the fitted curve at half-maximal effect; % is scaled to controls: 0 for no effect and ±100 for the full control effect; nearly all actives have a fitted effect of over 30% in size
ALDH1A1 inh: ALDH1A1 (human) enzyme inhibition. Purified ALDH1A1, NADH fluorescence, propionaldehyde substrate. 220,000 tested, 7.3% active. AID 1030. Potency, µM (highest dose often 75.3 µM), without a hit: at the top dose activity, negative = inhibition, hits mostly inhibitors; active = well fitted inhibition curve with a large enough effect, not every such curve was filed as active; inconclusive = small, poorly fitted or top-dose-only effect, or another doubt; inactive = no such curve, though single readings can be large or run the other way;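 also: potency is read from the fitted curve at half-maximal effect; plate controls were no enzyme wells and a reference inhibitor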
Target sequence (P00352 whole entry, looked up): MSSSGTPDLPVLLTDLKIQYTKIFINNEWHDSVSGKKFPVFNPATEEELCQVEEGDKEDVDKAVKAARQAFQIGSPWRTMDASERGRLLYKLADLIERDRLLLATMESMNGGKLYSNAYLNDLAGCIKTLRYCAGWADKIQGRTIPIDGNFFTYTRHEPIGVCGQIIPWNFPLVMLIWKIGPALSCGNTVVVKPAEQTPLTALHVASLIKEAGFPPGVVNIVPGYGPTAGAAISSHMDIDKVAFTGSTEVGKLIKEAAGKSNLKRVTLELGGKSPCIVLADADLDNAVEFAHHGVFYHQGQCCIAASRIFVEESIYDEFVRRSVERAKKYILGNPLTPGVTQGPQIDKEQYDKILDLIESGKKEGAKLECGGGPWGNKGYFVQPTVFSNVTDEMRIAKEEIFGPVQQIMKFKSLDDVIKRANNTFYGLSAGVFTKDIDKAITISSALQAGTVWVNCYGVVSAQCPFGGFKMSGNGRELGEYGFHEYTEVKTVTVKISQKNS
HTT ATP protect: protects HTT-Q103 PC12 cells, measured by ATP | PC12 HTT-Q103 induced, cytoprotection, ATP luminescence, 40 h | Potency, µM (highest dose often 56.4 µM), for inactives: cytoprotection (ATP increase), hits mostly activators | 230,000 tested, 0.14% active; also: potency is read from the fitted curve at half-maximal effect; % of control where 0% means no effect; nearly all actives have a fitted effect of over 45% in size
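PC12 cells stably carrying ecdysone-inducible Htt exon 1 (Q103)–GFP were induced with 100 nM tebufenozide (final) alongside library compounds in a dose series. Cytoprotection was scored as retained ATP by ATPlite luminescence.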
HPGD block: inhibitors of human 15-hydroxyprostaglandin dehydrogenase (HPGD); purified HPGD, NADH fluorescence kinetic, PGE2 substrate; Potency, µM, for the others: top-dose activity change, negative = inhibition, usual class: inhibitors; 150,000 tested, 4.3% active; active = well fitted inhibition curve with a large enough effect, not every such curve was filed as active; inconclusive = small, poorly fitted or top-dose-only effect, or another doubt; inactive = no such curve, though single readings can be large or run the other way; also: potency is read from the fitted curve at half-maximal effect; % is scaled to controls: 0 for no effect and ±100 for the full control effect
Target sequence (P15428 whole entry, looked up): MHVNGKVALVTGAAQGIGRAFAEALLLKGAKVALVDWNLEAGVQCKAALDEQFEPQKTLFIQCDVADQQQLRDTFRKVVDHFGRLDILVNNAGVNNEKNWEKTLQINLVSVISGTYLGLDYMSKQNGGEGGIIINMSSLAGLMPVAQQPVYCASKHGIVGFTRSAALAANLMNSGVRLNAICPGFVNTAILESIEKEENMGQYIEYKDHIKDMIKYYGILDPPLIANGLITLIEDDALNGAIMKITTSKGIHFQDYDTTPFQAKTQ
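20 nM HPGD preincubated 15 min at room temperature with compound in 50 mM Tris-HCl pH 8, 0.01% Tween 20. Started with 1 mM NAD+ and 30 uM prostaglandin E2; NADH fluorescence (360/450 nm) read 5 times over 30-s intervals, last minus first.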
PNC inhibitor: inhibitors of perinucleolar compartment assembly; 140,000 tested, 3.1% active; PC3M PTB-GFP, PNC prevalence imaging, 16 h; hits give low values; activity change (PNC), negative = inhibition, % at 10 µM;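 active = readout at or below -70, meaning at least 70% loss of cells showing the perinucleolar compartment, a nuclear body marking cancer cells; inconclusive = readout between -30 and a set limit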;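 also: plate controls were DMSO wells for no effect and camptothecin positive control wells for full effect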
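Read-out is percentage of cells bearing a perinucleolar compartment, from automated 20x imaging of fixed, Hoechst-stained PC3M PTB-GFP cells. Cells were seeded 4 h, then exposed 16 h to compound (23 nl of library stock) in duplicate plates.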
HttQ103 aggreg: mutant huntingtin aggregation inhibition | PC12 HttQ103-GFP aggregates, Acumen cytometry, 40 h | Potency, µM (doses to about 46.1 µM), for inactives: at the top dose activity change, negative = inhibition, most hits filed as inhibitors | 220,000 tested, 1.1% active | AID 1688; also: potency is read from the fitted curve at half-maximal effect; % is scaled to controls: 0 for no effect and ±100 for the full control effect; nearly all actives have a fitted effect of over 60% in size
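Multiplexed with ATP-based cell death, this channel scores GFP aggregates in PC12 cells expressing inducible HTTex1-Q103-GFP. Induction used 100 nM tebufenozide; compounds were tested in concentration series.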
* hit, by the source's call; ? = inconclusive; . = no result given; [ ] = dose if it differs, or a comment. A selection: hits, their analogues and other compounds. The true share with any hit is near 11%. Unless noted, calls follow the shape of the dose curve; as a rule, active = well fitted curve in the direction sought with a large enough effect; inconclusive = small, poorly fitted or top-dose-only effect, or another doubt; inactive = no such curve, though single readings can be large; an effect the other way counts as inactive or inconclusive.

SMILES | GoLoco inh red | ALDH1A1 inh | HTT ATP protect | HPGD block | PNC inhibitor | HttQ103 aggreg
CCOC(=O)CSc1nnc(CNc2ccc(Cl)cc2)n1-c1ccccc1 | 5% | 10µM* | -2%[10 µM] | -11% | 19 | 9%
COc1cc(/C=N/NC(=O)c2cc(-c3ccco3)nc3ccccc23)cc(OC)c1O | -2% | 22µM* | -1%[10 µM] | . | . | -8%[9.22 µM]
CC(O)CNc1nc2sc3c(c2c(=O)n1Cc1ccco1)CCCCC3 (configuration not stated) | 11% | ? | -16%[10 µM] | . | . | 5%[9.22 µM]
Cc1ccccc1N1CCN(C(=S)c2ccc(-c3cccc([N+](=O)[O-])c3)o2)CC1 | 24% | 8.9µM* | -47% | . | . | 5%
CCn1c(SCC(=O)NNC(=O)c2ccc(OC)cc2)nnc1-c1ccco1 | 15% | -10% | -4%[10 µM] | . | . | 0%[9.22 µM]
Cc1ccc2[nH]c(=O)c(CN(Cc3ccccc3)Cc3nnnn3C3CCCC3)cc2c1 | 6% | 14µM* | -12%[10 µM] | -8% | -93* | ?
COc1ccc(O[C@H]2C=C[C@@H](c3ccccc3)O[C@H]2CO/N=C(/C)CCC(=O)OC[C@@H]2O[C@H](c3ccccc3)C=C[C@@H]2Oc2ccc(OC)cc2)cc1 | . | 7%[13.5 µM] | 3%[10 µM] | . | . | .
O=C(O)/C=C/c1ccc(-c2cccc(C(F)(F)F)c2)o1 | 3% | ? | -25% | . | . | -6%
CCN(CC)S(=O)(=O)c1ccc(N2CCOCC2)c(NC(=O)c2cccc3ccccc23)c1 | 4% | 13µM* | 3%[10 µM] | -18% | ? | -2%
CC12C=C(/C=C/c3ccc(Br)cc3)C(C)(C1)C(c1ccc(Br)cc1)CC2=O (configuration not stated) | . | 3%[13.5 µM] | -1%[10 µM] | . | . | .
O=C(COC(=O)c1cnc(Cl)c(Cl)c1)NCCC1=CCCCC1 | 7% | 13µM* | -64% | . | . | 2%
O=C(NC(c1ccccc1)C(Cl)(Cl)Cl)c1ccccc1 (configuration not stated) | 8% | -12% | 8%[10 µM] | -10% | 14 | -4%
CCNC(=S)Nc1ccc(N2CCCCC2)cc1 | 16% | 25µM* | ? | . | . | -12%
O=C(COc1ccc(C(=O)c2ccccc2)cc1)NCc1ccc(F)cc1 | 12% | ? | -54%[10 µM] | -24% | -81* | -20%
O=c1nc(N/N=C/c2ccccn2)cn[nH]1 | 12% | -5% | -152% | . | . | 8.9µM*
C/C=C/c1ccc(OCCCn2cncn2)c(OC)c1 | -5% | -7% | 1% | -11% | -6 | 2%
Cc1ccc(N[C@H](c2ccccc2)c2ccc3cccnc3c2O)cc1 | 3%[14.2 µM] | ? | -6%[10 µM] | -7% | . | .
Cc1c2cccn2cc[n+]1C | 8.9µM* | ? | -10%[0.074 µM] | ? | 4 | 3%
COc1ccc(OC)c(C2=NOC(C(=O)N3CCCc4ccccc43)C2)c1 (configuration not stated) | -4% | 11µM* | 9% | -25% | 10 | 18%
O=C(c1cccc(S(=O)(=O)N2CCc3ccccc32)c1)N1CCN(c2ccccn2)CC1 | 0% | 13µM* | -69% | . | . | ?
Cc1ccc(OCC(=O)c2ccc3c(c2)CCCC3)cc1C | 6% | -1% | 14% | 32µM* | 63 | ?
N/C(=N\OC(=O)COc1ccc([N+](=O)[O-])cc1)c1ccncc1 | -7% | 8% | . | . | . | 0%
O=C(c1noc2c1CCc1ccccc1-2)N1CCCc2ccccc21 | 3% | 13µM* | 12% | -27% | 27 | 18%
C[C@@H]1/C=C\CC(=O)OC[C@H](C)C(=O)N2CCC[C@@H]2C(=O)OC1 | . | 0%[13.5 µM] | ? | . | . | .
COCCNC(=O)c1cnn2c1NC(c1ccco1)CC2C(F)(F)F (configuration not stated) | 188% | ? | 3%[10 µM] | 25µM* | -4 | -6%
SMILES | GoLoco inh red | ALDH1A1 inh | HTT ATP protect | HPGD block | PNC inhibitor | HttQ103 aggreg
Fc1cccc2sc(Nc3nnc(-c4ccccc4)o3)nc12 | 4% | ? | -6%[1.9 µM] | ? | -17 | 11µM*
COC(=O)c1ccc(OC(=O)CS(=O)c2ccccc2[N+](=O)[O-])cc1 (configuration not stated) | 3% | -1% | 29%[10 µM] | . | . | 12%[9.22 µM]
O=C(c1ccc(Cl)cc1)c1cnc(Nc2ccccc2Cl)s1 | 46% | -3% | -75% | -23% | 11 | ?
Cc1ccc(Cl)cc1NC(=O)N(C)CCO | 15% | -1% | 17%[10 µM] | . | . | 23%[9.22 µM]
O=[N+]([O-])c1ccccc1-c1ccc(/C=N/n2cnnc2)o1 | 4% | -10% | 7% | 16µM* | 47 | 11%
O=C(CN(C(=O)c1ccccc1Cl)N1C(=O)C2C3C=CC(C3)C2C1=O)c1cccs1 (configuration not stated) | -1% | -8% | -38% | . | . | 24%
COc1ccc(-n2c(CCc3ccccc3)nnc2SCC(=O)NCc2ccccc2)cc1 | -2% | ? | -20% | -14% | -108* | -11%
C=C(C(=O)c1ccccc1)C(C)CC(=O)c1ccccc1 (configuration not stated) | -4% | ? | 10%[1.9 µM] | 28µM* | -6 | 18%
O=C(Nc1ccc(Br)c(Cl)c1)C1CC1 | 1% | -13% | -9%[10 µM] | 18µM* | 31 | ?
CNc1nc(-c2ccc3c(c2)CCN3C(=O)c2ccccc2C)cs1 | 17% | 13µM* | . | . | . | .
CC(=O)N1CCN(c2ncnc3sc(-c4ccccc4)cc23)CC1 | 2% | ? | -81% | . | . | 2%
COc1cc(CNC(C)c2ccccc2)cc(Cl)c1OCC(=O)Nc1ccccc1 (configuration not stated) | 4% | ? | -22% | . | . | 3%
O=C(O)c1ccc(Nc2ncnc3scc(-c4ccccc4)c23)cc1 | 8% | ? | 10%[10 µM] | . | . | 5%[9.22 µM]
Cc1ccc(C)c(Nc2c(F)c(F)c(F)c(F)c2C(=O)O)c1 | 1% | 1% | -28% | . | . | -23%
CC(C)c1ccc(N(C(=O)c2csnn2)C(C(=O)NC(C)(C)C)c2ccncc2)cc1 (configuration not stated) | -3% | 2.2µM* | -4% | -13% | -27 | 17%
Cc1ccc(S(=O)(=O)NC2=C(N3CCN(Cc4ccccc4)CC3)C(=O)c3ccccc3C2=O)cc1 | 6% | -1% | 1% | -11% | -19 | -1%
CSc1cccc(NC(=O)Cc2ccccc2[N+](=O)[O-])c1 | -3% | 35µM* | -14% | . | . | -4%[9.22 µM]

From PubChem BioAssay
